Assay results as given in PubChem BioAssay (NCATS).
Inconclusive results are not listed. Where a call stands in place of a potency, no number is given. Calls of active or inactive are those of the source. The call rests on the fitted dose curve; in most records, active means well fitted curve in the direction sought with a large enough effect; inconclusive means small, poorly fitted or top-dose-only effect, or another doubt; inactive means no such curve, though single readings can be large; an effect the other way counts as inactive or inconclusive.

What was measured:
[1] = Quantitative High-Throughput drug screen in 47 multiple myeloma cell lines against the NCATS MIPE library collection: ARD_JJKsccE7 cell viability assay (AID 1918929)
Procedure, shortened: (§1)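 CellTiter-Glo ATP luminescence gave viability after 48 h compound treatment at 37C of 500 multiple myeloma cells per well. Normalisation used DMSO-only wells as 100% and media-only wells as 0% viability; primary qHTS of approved and investigational drugs.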

[2] = Quantitative High-Throughput drug screen in 47 multiple myeloma cell lines against the NCATS MIPE library collection: Karpas620_DSMZ cell viability assay (AID 1918959); further: nearly all actives have a fitted effect of over 30% in size
Procedure, shortened: (§2)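 Inhibition of cell viability is measured here. Each line was plated at 500 cells per well, treated with MIPE 4.0 drugs, kept 48 hours at 37C, then assayed for ATP content by CellTiter-Glo luminescence.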

[3] = Quantitative High-Throughput drug screen in 47 multiple myeloma cell lines against the NCATS MIPE library collection: KMM1_JCRB cell viability assay (AID 1918960); further: nearly all actives have a fitted effect of over 30% in size
Procedure, shortened: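 Myeloma cells, 500 per well, were exposed to MIPE 4.0 drugs by pin transfer for 48 h at 37 °C, 5% CO2. Viability was read as ATP luminescence with CellTiter-Glo, normalised to DMSO-only (100%) and medium-only (0%) wells.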

[4] = Quantitative High-Throughput drug screen in 47 multiple myeloma cell lines against the NCATS MIPE library collection: JIM3_ECACC cell viability assay (AID 1918963; further: nearly all actives have a fitted effect of over 35% in size)
Procedure, shortened: as §2

[5] = Quantitative High-Throughput drug screen in 47 multiple myeloma cell lines against the NCATS MIPE library collection: JIM1_ECACC cell viability assay (AID 1918964)
Procedure, shortened: as §1

[6] = Quantitative High-Throughput drug screen in 47 multiple myeloma cell lines against the NCATS MIPE library collection: INA6_PLB cell viability assay (AID 1918965; further: nearly all actives have a fitted effect of over 55% in size)
Procedure, shortened: (§3)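 qHTS of the MIPE 4.0 collection: 500 myeloma cells/well, 48 h drug exposure at 37C in 5% CO2, then CellTiter-Glo for 5 min at room temperature before luminescence reading.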

[7] = Quantitative High-Throughput drug screen in 47 multiple myeloma cell lines against the NCATS MIPE library collection: JJN3_DSMZ cell viability assay (AID 1918966; further: nearly all actives have a fitted effect of over 50% in size)
Procedure, shortened: as §1

[8] = Quantitative High-Throughput drug screen in 47 multiple myeloma cell lines against the NCATS MIPE library collection: KHM11_PLB cell viability assay (AID 1918962); further: nearly all actives have a fitted effect of over 35% in size
Procedure, shortened: as §2

[9] = Quantitative High-Throughput drug screen in 47 multiple myeloma cell lines against the NCATS MIPE library collection: H1112_PLB cell viability assay (AID 1918967; further: nearly all actives have a fitted effect of over 30% in size)
Procedure, shortened: as §1

[10] = Quantitative High-Throughput drug screen in 47 multiple myeloma cell lines against the NCATS MIPE library collection: Karpas417_ECACC cell viability assay (AID 1918961); details: Karpas417 myeloma viability, CellTiter-Glo ATP luminescence, 48 h; viability (% of DMSO): at 45.8 µM (top of the series)
Procedure, shortened: as §3
Potency means the concentration at half of the fitted maximal effect.

Structure (SMILES)	Potency [1]	Potency [2]	Potency [3]	Potency [4]	Potency [5]	Potency [6]	Potency [7]	Potency [8]	Potency [9]	Potency [10]
FC(F)(F)c1ccc(Nc2nc3ccc(Oc4ccnc(-c5ncc(C(F)(F)F)[nH]5)c4)cc3[nH]2)cc1	14.8 µM (active)	26.4 µM (active)	18.7 µM (active)	23.5 µM (active)	11.8 µM (active)	18.7 µM (active)	20.9 µM (active)	–	–	–
O=C(NNC(=O)c1ccc(CNS(=O)(=O)c2ccc(F)c(Cl)c2)cc1)c1ccccc1	inactive	inactive	inactive	–	–	–	inactive	inactive	–	–
CC(C)(O)CC[C@@H](O)[C@](C)(O)[C@H]1CC[C@@]2(O)C3=CC(=O)[C@@H]4C[C@@H](O)[C@@H](O)C[C@]4(C)[C@@H]3CC[C@]12C	inactive	inactive	inactive	inactive	inactive	–	inactive	–	inactive	–
C=C(C)[C@@H]1CC[C@]2(C(=O)O)CC[C@]3(C)[C@H](CC[C@@H]4[C@@]5(C)CC[C@H](O)C(C)(C)[C@@H]5CC[C@]43C)[C@@H]12	inactive	inactive	inactive	inactive	–	inactive	–	3.72 µM (active)	inactive	–
c1ccc(CNc2nc(NCc3ccccc3)c3ccccc3n2)cc1	18.7 µM (active)	5.26 µM (active)	4.69 µM (active)	16.6 µM (active)	8.33 µM (active)	7.43 µM (active)	23.5 µM (active)	–	11.8 µM (active)	–
C[N+]1(C)[C@@H]2C[C@@H](OC(=O)C(O)(c3cccs3)c3cccs3)C[C@H]1[C@@H]1O[C@@H]12	inactive	inactive	inactive	inactive	–	inactive	inactive	–	inactive	–
CCCc1nc(C(C)(C)O)c(C(=O)O)n1Cc1ccc(-c2ccccc2-c2nn[nH]n2)cc1	inactive	inactive	inactive	–	–	–	inactive	inactive	–	–
CN(C)CCN1C(=O)c2cccc3cc(N)cc(c23)C1=O	29.6 µM (active)	26.4 µM (active)	18.7 µM (active)	14.8 µM (active)	–	3.32 µM (active)	20.9 µM (active)	7.43 µM (active)	18.7 µM (active)	–
OCc1ccccc1O[C@@H]1O[C@H](CO)[C@H](O)[C@H](O)[C@H]1O	inactive	inactive	inactive	inactive	inactive	13.2 µM (active)	–	–	–	–
COC(=O)[C@H](CCCN=C(N)N)NS(=O)(=O)c1ccc(C)cc1	inactive	inactive	inactive	–	inactive	–	–	inactive	inactive	–
CN(CC(=O)N(Cc1ccc(C2CCCCC2)cc1)c1ccc(C(=O)O)c(O)c1)S(=O)(=O)c1c(F)c(F)c(F)c(F)c1F	11.8 µM (active)	2.96 µM (active)	10.5 µM (active)	–	3.32 µM (active)	6.62 µM (active)	18.7 µM (active)	14.8 µM (active)	18.7 µM (active)	–
C[C@H]1[C@@H](OC(=O)CCC(=O)O)O[C@@H]2O[C@@]3(C)CC[C@@H]4[C@H](C)CC[C@@H]1[C@@]24OO3	1.48 µM (active)	0.166 µM (active)	0.332 µM (active)	6.62 µM (active)	0.935 µM (active)	2.64 µM (active)	1.48 µM (active)	–	16.6 µM (active)	–
COC(=O)[C@@H]1CC2=CC(=O)CC[C@]2(C)[C@@]23O[C@@H]2C[C@@]2(C)[C@H](CC[C@@]24CCC(=O)O4)[C@@H]13	inactive	inactive	inactive	inactive	inactive	inactive	–	–	inactive	–
C[C@H]1C[C@H]2[C@@H]3CCC4=CC(=O)C=C[C@]4(C)[C@@H]3C(=O)C[C@]2(C)[C@@]1(O)C(=O)CO	inactive	inactive	–	inactive	–	–	inactive	inactive	inactive	inactive
O=[N+]([O-])c1cn2c(n1)OC[C@@H](OCc1ccc(OC(F)(F)F)cc1)C2	inactive	inactive	inactive	–	inactive	–	–	–	inactive	–
Nc1ccc(C(=O)Nc2cccc(-c3nc(N4CCOCC4)c4oc5ncccc5c4n3)c2)cn1	1.66 µM (active)	6.62 µM (active)	–	4.18 µM (active)	5.26 µM (active)	3.32 µM (active)	5.26 µM (active)	7.43 µM (active)	4.18 µM (active)	0.526 µM (active)
